PBM binding z-score data for 40 sequences are collected here from the supplement of paper PMC6555819.

The assay concerns VDR:RXRa (NR concentration 270 nM, RXRa partner concentration 90 nM). The assay can be described thus: PBM binding z-score (relative to random genomic background probes); higher = stronger binding; sequences stand for … in GC…GCGATTGACAGCGTAGAATGAAGG
The procedure:
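Protein-binding microarray (Agilent 4x180K custom design, double-stranded 60-nt probes: 5' GC cap, 34-nt variable region, 24-nt constant primer region; full probe sequence given). Purified or IVT nuclear receptor:RXRα heterodimers (3:1 NR:RXRα, mostly 270:90 nM) or homodimers were incubated for 1 h in PBS with 2% milk and no ligand, then detected with Alexa488 antibodies. Fluorescence from o1-orientation probes (~5 replicates averaged) was converted to z-scores against 500 random hg19 background probes. Variable regions are seed direct-repeat (DR0–DR5) sites, all their single-nucleotide variants and half-site ablations.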
TCTATTAGTTGAGGGGCAACCGACGAGTCCGTTT showed a PBM binding z-score of 0.965. The result for AGAATGAGGTTACCAAAGATCAGGGAAACGCTTG reads 1.37; that for CGAACTAGGTCATCCAGCACAGTGAATACATTGA, 2.34; that for TCATATAGATAATACAGGTGAAAGTCGGCATCTA, 1.17. For TCTAGTTGGTCAAAGGTCACACAGTCGAAATGCG, the PBM binding z-score was found to be 5.68. Regarding ATCTCTAAGTAAAAGTTCAGTGAATCCCGAGGAT, the PBM binding z-score was 1.05. For GCTTGTAGATCAAGGTTATGAAAGACTAAGCTAA, the PBM binding z-score was 0.325. Take CCTTACGGTTCACGAGGTTATAGCACGACGAGCG: the PBM binding z-score amounted to 4.12. ACTAGTTGGTCAGCTGACGTCACACACAATTCGG showed a PBM binding z-score of 0.0123. Take CTTGCTAGGTCATGGTCAGCTAATCTACAGTATG: the PBM binding z-score was 1.59. The result for AGAATGAGGTTAAGCTCAGGGAAACAGAATACAT reads 1.26; that for ATATGCAGGTTAGCTGGGGTCATTCAGACTAGGC, 6.21; that for GCTTGTAGATCAAGGTTAGGAAAGACTAAGCTAA, -0.45. TCTAGCTGGCCAGAGGGTCACTCAAGAGGTACGG yielded a PBM binding z-score of 1.44. Take GAAGACAGGTGAAACGCAGGTAACTCAGGGTGGC: the PBM binding z-score is -0.438.

The sequence CGTCCAAGGTCATAGGAGGTCAGTGAAGACAGAT showed a PBM binding z-score of 6.46.

CCGACTGGCGCAAGGTTACCATAACGCACAGCCA yielded a PBM binding z-score of 0.151. Turning to ATATGTAGGTTAGCAGGGGTCATTCAGACTAGGC, the PBM binding z-score stood at 6.33. Turning to CGAACTAGGTCATCCAGGATAGTGAATACATTGA, the PBM binding z-score was 3.02. In the case of ATCTCTAGGTAAAGTTAGTTCAGTGAATGCAAAT, the PBM binding z-score came out at 1.42. For the sequence ATCTCTAGGTAAAAGCTCAGTGAATCCCGAGGAT, the PBM binding z-score is -0.227. The result for GCTAGTTGGTTAGTAAAAGGTCACACACCGGTCG reads 3.93; that for ACTAGCAGGCCAAGGGTCACTCCAGATTAGTCCG, 2.32; that for ATACCAAGGTGATCGCGAGGTCGTTGATACTAAC, 3.37. The result for ACTATTAGGTGAGACGAGGGCAACCGATAGGTTG reads 1.77; that for CAAACTAGATCAAGAGGTCAAAGTCCGCTTCCCG, 4.68; that for ATATGTAGGTTAGCTGGGGTCATTCAAACTAGGC, 6.37. Take ATTACAGGGTCACTAGGCCAGAGTAGGTACGAAT: the PBM binding z-score is 4.19. CGTCCAAGGTCAAAGGTCAGTGGAGAGATGACGG came in with a PBM binding z-score of 6.82. The result for TCTGCTAGGTCAACCATGGTCAGCTAATCTGCTA reads 2.27; that for ATCTCTAGGTAAAAGTCCAGTGAATCCCGAGGAT, 0.00204. As to GGAACGTGGGCATTCGAGTTGATAGCATGGCGAT, the PBM binding z-score was -0.17. ATCTCAAGGTAAAGTTCAGTGAAAGATCGATAGA returned a PBM binding z-score of 1.8. Regarding CCTAGTTGGTCAGGAGGTCACTCACCGGATATGA, the PBM binding z-score amounted to 3.4. As for ACTATTAGTTAACTTAGGGCAACCGATACGACGC, the PBM binding z-score is 0.299.

Sequence ACTTGCAGGCCAAGTTTGGGTCACTCAAACAAAG gave a PBM binding z-score of 0.755. CCTACTGGGCCATCAAGTCATTGATATCAACGTT: the PBM binding z-score was -0.0971. The result for CCGACTGGGGCAAAGGTTACCAGACTCAGTACGA reads 1.64. Turning to ACTAGCAGGCCAAATTTGGGTCACTCAAACAAAG, the PBM binding z-score was 0.734. Take CAAACTAGGTCAAGTGGTCAAAGTCCGCTTCCCG: the PBM binding z-score turned out to be 2.52.
